Source: PubChem BioAssay
NPSR antagonist – qHTS Assay for Antagonists of the Neuropeptide S Receptor: cAMP Signal Transduction; AID 1461, 2008; CHO-NPSR cells, cAMP TR-FRET, antagonist mode; actives 1% (n = 220,000); Potency, µM (series often up to 38.3 µM), actives largely listed as inhibitors; note: nearly all actives have a fitted effect of over 50% in size
Target sequence (Q6W5P4 whole entry, looked up): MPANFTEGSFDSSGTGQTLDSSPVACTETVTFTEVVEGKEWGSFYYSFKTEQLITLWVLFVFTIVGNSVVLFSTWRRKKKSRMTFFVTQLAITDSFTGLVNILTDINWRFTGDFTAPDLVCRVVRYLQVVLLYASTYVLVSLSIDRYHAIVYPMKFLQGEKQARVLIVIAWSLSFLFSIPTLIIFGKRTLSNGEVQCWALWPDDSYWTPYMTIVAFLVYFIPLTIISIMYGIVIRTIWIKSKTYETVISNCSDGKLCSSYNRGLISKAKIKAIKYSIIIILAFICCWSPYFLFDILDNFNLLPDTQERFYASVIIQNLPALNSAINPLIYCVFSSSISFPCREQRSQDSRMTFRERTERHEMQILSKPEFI
Tau fibril FP – qHTS for Inhibitors of Tau Fibril Formation, Fluorescence Polarization; Microtubule-associated protein tau (Homo sapiens), P10636; K18 P301L tau heparin fibrillization, Alexa594 FP, 6 h; Potency, µM (top dose mostly 57.7 µM), actives largely listed as inhibitors; actives 0.39% (n = 280,000); note: nearly all actives have a fitted effect of over 55% in size
Target sequence (P10636 561-689 P618L limits assumed): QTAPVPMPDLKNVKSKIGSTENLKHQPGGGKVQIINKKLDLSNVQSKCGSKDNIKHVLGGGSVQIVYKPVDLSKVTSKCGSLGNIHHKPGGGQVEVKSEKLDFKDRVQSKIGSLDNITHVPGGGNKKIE
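K18 P301L tau (15 uM unlabeled/0.24 uM Alexa 594-labeled, final) + compound + heparin 20 uM final; 100 mM NaOAc pH 7; 6 hr 37 C; ThT 30 uM final added, 1 hr RT; FP ex 555/em 632 nm.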
KDM4E inh – qHTS Assay for Inhibitors of Human Jumonji Domain Containing 2E (JMJD2E); AID 2147, 2009; Lysine-specific demethylase 4E (Homo sapiens), B2RXH2; JMJD2E catalytic domain, FDH-coupled NADH fluorescence (FDH is formaldehyde dehydrogenase); actives 1.6% (n = 230,000); Potency, µM (series often up to 57.1 µM), usual class: inhibitors; active = well fitted inhibition curve with a large enough effect, not every such curve was filed as active; inconclusive = small, poorly fitted or top-dose-only effect, or another doubt; inactive = no such curve, though single readings can be large or run the other way; note: nearly all actives have a fitted effect of over 50% in size
PNC assembly inh – High Content Assay for Compounds that inhibit the Assembly of the Perinucleolar Compartment; PC3M PTB-GFP, PNC prevalence imaging, 16 h; stronger effect = lower value; activity change (PNC), negative = inhibition, % at 10 µM; actives 3.1% (n = 140,000); AID 2417, 2010;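 active = readout at or below -70, meaning at least 70% loss of cells showing the perinucleolar compartment, a nuclear body marking cancer cells; inconclusive = readout between -30 and a set limit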
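Compounds are pinned in duplicate onto adhered PC3M cells stably expressing GFP-tagged PTB and incubated 16 h at 37 C. Cells are then fixed, nuclei stained with Hoechst, and PNC-positive cells counted.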
Tau fluor cs – Counterscreen qHTS for Inhibitors of Tau Fibril Formation, Fluorescence Polarization | AID 1463, 2008 | actives 0.93% (n = 280,000) | Potency, µM (top dose mostly 57.7 µM) | tau K18 P301L Alexa594 fluorescence, heparin fibrillization; note: nearly all actives have a fitted effect of over 55% in size
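Human tau K18 P301L (15 uM unlabeled, 0.24 uM Alexa 594-labeled) in 100 mM sodium acetate pH 7 with 20 uM heparin, 6 hr at 37 C. ThT 30 uM added, 1 hr ambient; Alexa 594 FP and total fluorescence read at 555/632 nm.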
Tau ThT inhib – qHTS for Inhibitors of Tau Fibril Formation, Thioflavin T Binding | Microtubule-associated protein tau (Homo sapiens), P10636 | recombinant tau K18 P301L (four-repeat tau fragment), heparin-induced fibrillization, ThT fluorescence | Potency, µM (doses to about 57.4 µM), most hits filed as inhibitors | actives 2.1% (n = 270,000); note: nearly all actives have a fitted effect of over 55% in size
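In this qHTS, human K18 P301L tau is incubated with compound and heparin for 6 hr at 37 C, and Thioflavin T fluorescence then reports fibril load.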
Numbers stand for hits; - = inactive; ? = inconclusive; . = not tested or not shown; ! = not active in a repeat; [ ] = dose if it differs, or a comment. Compounds with a hit are over-represented: about 5.1% of the library has one in this group of screens. Unless noted, calls come from the whole dose curve; as a rule, active = well fitted curve in the direction sought with a large enough effect; inconclusive = small, poorly fitted or top-dose-only effect, or another doubt; inactive = no such curve, though single readings can be large; an effect the other way counts as inactive or inconclusive.

SMILES | NPSR antagonist | Tau fibril FP | KDM4E inh | PNC assembly inh | Tau fluor cs | Tau ThT inhib
O=C(CCc1ccccc1)NC1CC(=O)N(c2cccc(F)c2)C1 (stereo not given) | . | - | . | . | - | -
O=C(O)c1ccc2cccc(O)c2n1 | - | - | - | . | - | -
O=C(N/N=C/c1ccc2c(c1)OCO2)c1cc(-c2ccc(F)cc2)nc2ccccc12 | - | - | - | -96 | - | -
O=C1/C(=C/c2ccco2)SC(=S)N1c1cccnc1 | - | ? | ? | . | ? | 16µM
CCNC(=S)Nc1ccc(OCC)cc1 | - | - | - | -86.0 | - | -
CCc1ccc(NC(=O)c2ccc(F)c(S(=O)(=O)NC3CCCCCC3)c2)cc1 | . | ? | . | . | ? | -
N[C@@H](C(=O)O)c1ccc(C(=O)O)c(O)c1 | . | - | ? | . | - | -
O=C1Nc2ccc(Br)cc2/C1=C/C(=O)c1ccc2c(c1)OCO2 | ? | - | - | . | ? | 25.1µM
O=C(COC(=O)Cn1cnc2ccccc21)NCCCc1ccccc1 | - | - | - | . | - | -
COc1cc(C(=O)NCCSc2c(C)[nH]c3ccccc23)cc(OC)c1OC | . | - | . | . | 25µM[quencher] | ?
CN(C(=S)Nc1ccc(Oc2ccccc2)cc1)c1ccc(O)cc1 | - | - | - | ? | - | -
Cc1cc(Nc2cccc(Cl)c2)nc2ccc(NC(=O)COc3ccc(Cl)cc3)cc12 | . | - | . | . | 7.9µM[quencher] | ?
CC(C)NCC(O)Cn1c2c(c3ccccc31)CCc1c-2cnn1-c1ccccc1 (stereo not given) | ? | - | ? | - | ? | 15.8µM
N#Cc1ccc(NC(=O)Nc2ccc(Oc3ccc(NC(=O)Nc4ccc(C#N)cc4)cc3)cc2)cc1 | - | ? | ? | . | 7.9µM[quencher] | ?
CCOc1cc(C2Sc3ccccc3NC3=C2C(=O)c2ccccc23)ccc1O (stereo not given) | . | ? | . | . | 10µM[quencher] | 10µM
O=[N+]([O-])c1c(NCCCO)cc(SCc2ccco2)c2nonc12 | - | ? | - | - | ? | 7.9µM
Cc1ccc(-c2cc(C(=O)N/N=C/c3cccnc3)n[nH]2)o1 | - | - | - | -106 | - | ?
COc1ccc(-c2nc(SCC(=O)Nc3ccc4c(c3)OCCO4)c(-c3ccc(F)cc3)[nH]2)cc1 | . | ? | . | . | 8.91µM[quencher] | -
COc1ccc2[nH]c(C)c(CCN(Cc3cccs3)C(=S)Nc3cccc(F)c3)c2c1 | - | - | - | - | 10µM[quencher] | ?
CC/C=C\C/C=C\C/C=C\CCCCCCCC(=O)O | . | ? | ? | . | - | 28µM!
CCc1ccc[n+](-c2[nH]c(=O)sc2/C=N/NC([S-])=Nc2ccccc2)c1 | - | ? | 3.55µM | - | - | 25.1µM
Nc1nnc(SCC(=O)c2ccccc2)s1 | - | - | - | - | - | -
CCOC(=O)Cn1c(=O)n(C2CCCCC2)c2nc(-c3ccc(OCC)cc3)nc(C(N)=O)c21 | . | - | . | . | - | -
O=C(N/N=C/c1ccc(N2CCOCC2)cc1)c1ccc(O)cc1 | - | - | ? | . | - | 5µM
CC(C)(C)c1cc(C(=O)/C=C/c2ccc(C(=O)O)cc2)cc(C(C)(C)C)c1 | . | - | - | . | - | ?
SMILES | NPSR antagonist | Tau fibril FP | KDM4E inh | PNC assembly inh | Tau fluor cs | Tau ThT inhib
NC(=O)C1CCN(C2=C(NS(=O)(=O)c3ccc(Cl)cc3)C(=O)c3ccccc3C2=O)CC1 | - | ? | - | . | ? | 16µM
CCCCN1C(=O)CCC(C(=O)O)C1c1ccccc1 (stereo not given) | - | - | - | -102 | - | -
O=C(c1ccc2c(c1)N(Cc1ccccc1)C(=O)c1ccccc1S2=O)N1CCC(Cc2ccccc2)CC1 (stereo not given) | . | - | . | . | - | -
CC(C)N(C(=O)Cn1cc(SCC(=O)Nc2ccccc2F)c2ccccc21)C(C)C | . | - | . | . | - | -
Cn1c(SCc2nc(-c3ccccc3)no2)nnc1-c1cccs1 | - | - | - | - | - | -
O=C(CCCN1C(=O)/C(=C\c2cccs2)SC1=S)Nc1cccc(C(=O)O)c1 | - | - | - | . | - | ?
COc1ccc(Br)cc1C1Sc2ccccc2NC2=C1C(=O)c1ccccc12 (stereo not given) | . | - | . | . | ? | ?
